# TRPV1 PAM: HTS Assay for Compounds that Act as Potentiators of the Vanilloid Receptor 1; potentiation, % at 8.33 µM; hit rate 0.02% among 320,000; TRPV1-expressing cells, Fluo-8 calcium influx, capsaicin EC20 potentiation; AID 540277, 2011; Transient receptor potential cation channel subfamily V member 1 (Homo sapiens), Q8NER1; in the data active means potentiation above about 80%; inconclusive means between about 30% and that limit
#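 Fluo-8 calcium influx in TRPV1-expressing cells, kinetic read (ex 480/em 520 nm). Compound added and read 3 min for agonist activity, followed by capsaicin at EC20 final and 2 min further read for enhancement.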
# D1 potentiator: Potentiators of Human D1 Dopamine Receptor: qHTS. HEK293 TREx D1 cells, calcium flux, dopamine EC20 potentiation. potentiation, % at 10 µM. hit rate 0.036% among 360,000. AID 504651, 2011; in the data active means potentiation above about 30%
# Target sequence (P21728 whole entry, looked up): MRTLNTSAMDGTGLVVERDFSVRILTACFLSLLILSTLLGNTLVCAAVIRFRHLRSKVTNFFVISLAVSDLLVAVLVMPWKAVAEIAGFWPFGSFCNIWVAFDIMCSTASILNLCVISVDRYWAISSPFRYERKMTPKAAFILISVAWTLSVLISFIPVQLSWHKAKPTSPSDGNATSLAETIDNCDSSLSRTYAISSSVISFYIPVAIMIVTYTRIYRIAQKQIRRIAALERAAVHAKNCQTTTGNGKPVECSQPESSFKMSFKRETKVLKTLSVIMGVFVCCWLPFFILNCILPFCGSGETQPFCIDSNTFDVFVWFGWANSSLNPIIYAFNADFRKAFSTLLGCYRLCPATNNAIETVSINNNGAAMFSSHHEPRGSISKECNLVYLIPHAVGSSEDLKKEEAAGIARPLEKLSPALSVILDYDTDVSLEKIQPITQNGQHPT
# TRPV1 ag: HTS Assay for Compounds that Act as Agonists of the Vanilloid Receptor 1; Transient receptor potential cation channel subfamily V member 1 (Homo sapiens), Q8NER1; TRPV1-expressing cells, Fluo-8 calcium influx, agonist mode; activation, % at 8.33 µM; hit rate 0.19% among 320,000; AID 540275, 2011; in the data active means activation above about 80%; inconclusive means between about 30% and that limit
#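 Cells expressing TRPV1 were dye-loaded with Fluo-8 and read kinetically: 10 s baseline, 3 min after compound (agonist portion), then 2 min after EC20 capsaicin (allosteric enhancer portion). Calcium-bound dye fluorescence at 480/520 nm.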
# D1 ag: Allosteric Agonists of the Human D1 Dopamine Receptor: qHTS; HEK293 T-REx D1 cells, calcium flux, agonist mode; activation, % at 2 µM; hit rate 1% among 360,000; AID 504660, 2011; in the data active means activation above about 30%
#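 Agonism was scored from calcium flux recorded over 180 s (1 read/s) after pintool compound addition, following a 10-cycle baseline. Cells were inducible force-coupled HEK293 TREx D1, plated overnight at 30 C and loaded with no-wash calcium dye.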
# D1 antag: Antagonist of Human D 1 Dopamine Receptor: qHTS | D(1A) dopamine receptor (Homo sapiens), P21728 | HEK293 TREx D1 cells, calcium flux, dopamine EC80; stronger effect = lower value | activity change, negative = inhibition, % at 10 µM | hit rate 3.2% among 360,000 | AID 504652, 2011; in the data active means activity change below about -30%
#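 Antagonism measured as reduced calcium response to an EC80 dopamine addition following 180 s compound pre-read; cells were inducible HEK293 Trex D1 plated overnight at 30 C, read kinetically at 1 cycle/sec.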
# Numbers stand for hits; - = inactive; ? = inconclusive; . = no result shown; ! = repeats disagree. A selection: hits, their analogues and other compounds. The true share with any hit is near 4.2%.
SMILES,TRPV1 PAM,D1 potentiator,TRPV1 ag,D1 ag,D1 antag
Cc1c(NC(=S)NC(=O)c2sc3ccccc3c2Cl)cccc1C(=O)O,-,-,-,-,-
Cc1ccc(C(=O)NCCCNC(=O)COc2ccc(Cl)c(C)c2)cn1,-,-,-,-,-40
Cc1cccc(C(=O)Nc2cccc(OCc3cc(=O)n4ccccc4n3)c2)c1,.,-,.,-,-71
Cc1coc2cc3oc(=O)c(CC(=O)NCCc4ccccc4)c(C)c3cc12,.,-,.,-,-
CS(=O)(=O)c1ncc(Cl)c(C(=O)Nc2ccc3ccccc3c2)n1,-,-,-,-,-33
NC(=NCCCCCCN=C(N)/N=C(\N)Nc1ccc(Cl)cc1)/N=C(\N)Nc1ccc(Cl)cc1,-,-,-,-,-82
CCOC(=O)c1c(NC(=O)COc2ccccc2F)sc2c1CC(C)(C)NC2(C)C,-,36,-,-,-
CN(CC(=O)Nc1ccc(F)c(F)c1F)c1ncnc2sccc12,-,-,-,-,-
CCOc1ccc(OCC)c(NC(=O)C2CCN(S(=O)(=O)c3ccc4c(c3)CC(C)N4C(C)=O)CC2)c1 (stereo not given),-,-,-,-,-35!
CCc1ccc(CN2CCCC(CNC(=O)c3cc(OC)cc(OC)c3)C2)cc1 (stereo not given),-,-,-,-,-37
COc1ccc(-n2ncc3c(SCC(=O)N4CCN(c5ccccc5OC)CC4)ncnc32)cc1,?,-,-,-,-52.5
CCn1cc(/C=C(\NC(=O)c2ccccc2F)C(=O)N2CCOCC2)c2ccccc21,-,-,-,-,-34
CN(C)c1ccc(CNC(=O)CCn2c(=O)c3cccn3c3ccc(F)cc32)cc1,.,-,.,-,-30.0
Cc1ccccc1OCCCCn1nnc2sc3c(c2c1=O)CCC(C)C3 (stereo not given),.,-,.,-,-
CCCN(CCC)CC(O)Cn1cc(/C=C/C(=O)c2ccc(OCC)cc2)c2ccccc21 (stereo not given),.,-,.,69,-32
O=C(O)c1ccccc1C(=O)Nc1cccc([N+](=O)[O-])c1,-,-,-,-,-
Cc1ccccc1OCCn1c(C)nc2ccccc21,-,-,-,-,-41.4
COc1ccccc1CC(=O)N(Cc1ccccc1)c1cccc(C)c1,-,-,-,-,-30.6
Cc1ccc(-n2ncc3c(SCC(=O)NNC(=O)C(C)C)ncnc32)cc1,-,-,-,-,-53.6
CC1=NNC(=O)/C1=C\c1cn(-c2ccccc2)nc1-c1ccc(F)cc1,-,-,-,-,-54.4
CC1CCN(CCNC(=O)CN(C)S(=O)(=O)c2cccc3nsnc23)CC1,-,-,-,-,-31.0
Cc1ccc(-n2ncc3c(N4CCN(CCO)CC4)ncnc32)cc1Cl,.,-,.,-,-
Cc1ccc(N(C)S(=O)(=O)c2cc(-c3cnc(C4CC4)o3)ccc2C)cc1,-,-,?,-,-
CCN(CC)S(=O)(=O)c1ccc(S(=O)(=O)N2CCN(CCC#N)CC2)cc1,-,-,-,-,-
COc1cccc(CNC(=O)Cn2c(=O)oc3cc(S(=O)(=O)N4CCC(C)CC4)ccc32)c1,.,-,.,-,-
SMILES,TRPV1 PAM,D1 potentiator,TRPV1 ag,D1 ag,D1 antag
FC(F)C(F)(F)c1cc(-c2ccccc2)n[nH]1,-,-,-,43,-
O=C(O)c1csc(-c2ccc(Cl)cc2)n1,-,-,-,-,-
CC(O)CNCc1ccc(-c2ccccc2)cc1 (stereo not given),-,-,-,-,-
COCCn1nnnc1CN(CCc1ccccc1)Cc1cc2ccc(C)cc2[nH]c1=O,-,-,-,-,-37.7
N#C/C(=C\c1ccc(-c2ccc(F)cc2F)o1)c1nc2ccccc2[nH]1,.,-,.,151,-
CC(Oc1ccc(Br)cc1)C(=O)Nc1ccc(S(=O)(=O)N(C)C2CCN(C)CC2)cc1 (stereo not given),-,-,-,126,-52
CN1CCN(CCCNC(=O)c2ccc(/C=C3\Oc4ccccc4N(Cc4ccccc4F)C3=O)cc2)CC1,-,-,-,103.1,-46.8
O=C(Nc1ccc(Cl)c(-c2nc3ccccc3o2)c1)c1cccc2c(Cl)cccc12,.,-,.,-,-
CN(CC(=O)Nc1ccc(C#N)cc1)Cc1ccc(Cl)cc1,-,-,-,-,-
Cc1cc(NC(=O)CSc2nnnn2-c2ccccc2F)no1,-,-,-,-,-
COC(=O)c1ccccc1NC(=O)c1ccco1,-,-,-,-,-34
CCOc1ccc(C(=O)Nc2cccc(OCc3cc(=O)n4ccccc4n3)c2)cc1,.,-,.,-,-
COC(=O)c1sccc1S(=O)(=O)N(CC(=O)Nc1cc(C)cc(C)c1)c1ccc(Cl)cc1,.,-,.,-,-
Cc1csc(NC(=O)c2cc3c(s2)CCCC3)n1,-,-,-,-,-44
CCc1ccc(-n2c(=O)c3cccnc3n2CC(=O)Nc2cc(F)ccc2F)cc1,.,-,.,-,-
CC(=Nc1cccc(C)c1)c1sc2ccccc2c1O,-,-,-,-,-
Cc1ccc(Cc2cnc(NC(=O)C3CCCO3)s2)cc1 (stereo not given),-,-,-,-,-
Cc1cccc(-n2ncc(C(=O)N3CCN(C4CCCCC4)CC3)c2C2CCN(C(=O)OC(C)(C)C)CC2)c1,.,-,.,-,-
CC1CN(c2nc3ccccn3c(=O)c2C=O)CC(C)O1 (stereo not given),-,-,-,-,-34
CSC1=NC2(CCN(C(=O)NC3CCCCC3)CC2)N=C1c1ccc(C(C)(C)C)cc1,.,-,.,-,-
Cc1ccc(/C=C2/NC(=O)N(Cc3ccccc3)C2=O)s1,-,-,-,-,-40
COc1ccc(-c2nnc(SCc3ccccc3)n2N)cc1,-,-,-,62.7,-
CCOc1ccc(S(=O)(=O)N(C(C)=O)c2ccc3oc(C)c(C(=O)OC)c3c2)cc1,.,-,.,-,-
Cc1nn(-c2ccc3nncn3n2)c(C)c1CCC(=O)Nc1ccc(OC(F)(F)F)cc1,.,-,.,-,-
CCOc1ccc(-n2nc3c(=O)[nH]nc(C)c3c2C)cc1,-,-,-,-,-60
SMILES,TRPV1 PAM,D1 potentiator,TRPV1 ag,D1 ag,D1 antag
CCCCN1CC(c2nc3ccccc3n2CCCCOc2c(C)cccc2C)CC1=O (stereo not given),.,-,.,-,-
O=C(O)c1ccc2c(c1)C(=O)N([C@H](Cc1c3ccccc3cc3ccccc13)C(=O)O)C2=O,.,-,.,-,-
C#CCOCCOCCOCCNc1nc(N2CCN(C(=O)CCCCCCCCCCNC(=O)Cn3cc(CCCCCN)nn3)CC2)nc(N2CCN(C(=O)CCCCCCCCCCNC(=O)[C@@H](CCC(=O)O)n3cc(CCCCCN)nn3)CC2)n1,?,-,-,39,-
Cc1cc(=O)[nH]c2c(C)c(N)ccc12,-,-,-,-,-
CN(C)S(=O)(=O)c1ccc(S(=O)(=O)N2CCN(CCC#N)CC2)cc1,-,-,-,-,-33
CC(C)(C)C(=O)N1CCN(c2c(Cl)cccc2[N+](=O)[O-])CC1,-,-,-,-,-52
COc1ccc(-c2noc(N3CCC(C(=O)NCc4ccccc4Cl)CC3)n2)cc1,-,-,?,-,-46.7
Cc1ccc(C(=O)CSc2nc(-c3ccccc3)nc3c2CCCC3)cc1,.,-,.,-,-
Cc1nc2ccc(S(=O)(=O)NC(C(=O)N3CCN(c4cccc(Cl)c4)CC3)C(C)C)cc2s1 (stereo not given),.,-,.,-,-
